Measurements as given in PubChem BioAssay (NCI).
Compounds without any hit were thinned out: in the full panel of roughly 83,000, 20% have a hit.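 Each cell line was grown in a 96-well plate and treated with one concentration of compound for 48 hours. Values below 10 were considered active.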 Calls of active or inactive are those of the source.

Test system: KM12 colon
Assay: NCI-60 one-dose screen, 48 h (100 = growth as untreated, 0 = no growth, -100 = all killed)
Conditions: 10 µM unless noted

Compound | growth
COc1ccc(/C=C/c2nc(-c3n[nH]c(=O)n3-c3ccccc3)c3ccccc3n2)cc1 | 94.2% (inactive)
COc1ccc(-c2n[nH]nc2-c2csc3ccccc23)cc1OC | 27.6% (inactive)
CSc1nc(-c2cccc(NC(=O)CCl)c2)c(C#N)c(=O)n1C | 98.5% (inactive)
Cc1cc(C)c2nc3nc(C)cc(C)c3c(N)c2c1 | 22.3% (inactive)
Cc1nn(-c2cc(=O)[nH]c3ccccc23)c(N)c1C#N | 101% (inactive)
CCOC(=O)c1c(C(=O)OCC)c2cc(-c3ccn4c(C(=O)c5ccccc5)c(C(=O)OCC)c(C(=O)OCC)c4c3)ccn2c1C(=O)c1ccccc1 | 87.7% (inactive)
CNC(=O)c1cc(Oc2ccc(NC(=O)Nc3ccc(Cl)c(SC)c3)c(F)c2)ccn1 | 29.3% (inactive)
O=c1nc2oc3ccc4ccccc4c3cc-2s1 | 19.5% (inactive)
CN(C)C(=S)N=Nc1c(O)[nH]c2ccccc12 | 25.9% (inactive)
CC(=O)O[C@H]1CC[C@]2(C)[C@H]3CC=C4[C@@H]5CC(C)(C)CC[C@]5(C(=O)NCCNCCN)CC[C@@]4(C)[C@]3(C)CC[C@H]2C1(C)C | 19.7% (inactive)
O=C1c2cc3c(cc2-c2c1c1ccc(F)cc1c(=O)n2CCCNCCO)OCO3 | -29.9% (active)
COc1cc(/C=C/C(=O)c2c(C)oc3nc[nH]c(=O)c23)cc(OC)c1OC | 96.9% (inactive)
COC[C@H](C)n1c(C2CCOCC2)nc2cnc3cc(-c4c(C)noc4C)c(OC)cc3c21 | 54% (inactive)
Cn1cc(-c2nonc2-c2c[nH]c3ccc(F)cc23)c2cccnc21 | 67.4% (inactive)
COc1cc2c(cc1-c1c(C)noc1C)ncc1nc(C3CCOCC3)n([C@H](C)COC(F)F)c12 | 47% (inactive)
CC1=C[C@H]2c3c(c(O)c(O)c4oc5cc(O)ccc5c(=O)c34)[C@H](c3cc(O)c(O)c4oc5cc(O)ccc5c(=O)c34)[C@H]2C(C)(C)C1 | 15% (inactive)
COc1cc(-c2nn(-c3ccc(Br)cc3)cc2C(=O)O)ccc1O | 94.8% (inactive)
COc1cc(C2CC(=O)c3ccccc3N2)cc(OC)c1OC (centres undefined) | 99.6% (inactive)
CC1=NN(c2nc(-c3ccc(Cl)cc3)c(C#N)c(N3CCOCC3)n2)C(=O)C1 | 99.7% (inactive)
COCCNc1ccc2c3c(cccc13)C(=O)N(CCN(C)C)C2=O | 24.9% (inactive)

Compound | growth
CCOC(=O)c1cc(C(=O)c2ccc(O)c(O)c2)n2ccc(-c3ccn4c(C(=O)c5ccc(O)c(O)c5)cc(C(=O)OCC)c4c3)cc12 | 97% (inactive)
CCN=C1C=CC(=C(c2ccc(N)cc2)c2ccc(N(CC)CC)c(C)c2)C=C1 | -88.4% (active)
COc1ccc(/C=C\c2cc(OC)c(OC)c(OC)c2)cc1OC(=O)c1cccc(Cn2cc(CCOC(=O)[C@H](N)Cc3cn(C)c4ccccc34)nn2)c1 | 5.51% (active)
Cc1cc(N2CCSCC2)nc(NC2CCCC(Nc3ccnc4cc(Cl)ccc34)C2)n1 (centres undefined) | 8.04% (active)
CSc1nc(NCCO)c(C#N)c(-c2cccc([N+](=O)[O-])c2)n1 | 98.3% (inactive)
Cc1ccc(C2=NN3C(C2)c2cc(Br)ccc2OC32CCN(Cc3ccccc3)CC2)o1 (centres undefined) | 95.4% (inactive)
COc1ccc(/C=C(\C#N)C(=O)Nc2cccc(Nc3nc(SC)nc(-c4cccc([N+](=O)[O-])c4)c3C#N)c2)cc1OC | 99.1% (inactive)
CCN(CC)CCCCNc1c2ccc(Cl)cc2nc2ccc(OC)cc12 | -6.4% (active)
O=C(/C=C/c1cc(CN2CCOCC2)c(O)c2ncccc12)c1cc(CN2CCOCC2)c(O)c2ncccc12 | 21.7% (inactive)
COc1cc(-c2nc3ccccc3[nH]2)ccc1OCC(=O)N=Nc1c(O)[nH]c2ccc(Cl)cc12 | -87.2% (active)
COc1ccc(-n2nc(C)c3c(Nc4ccc(NC(=O)Nc5cc(C(F)(F)F)ccc5F)cc4)ncnc32)cc1 | 16.5% (inactive)
COc1cc(-c2nc3cc(Cl)c(Cl)cc3[nH]2)ccc1OCC(=O)N=Nc1c(O)[nH]c2ccccc12 | -81.5% (active)
CN(C)CCN1C(=O)c2cccc3c(N)ccc(c23)C1=O | 28.1% (inactive)
Cc1nc2ccccc2n1C(=O)C[C@@H]1NC(=S)NC1=O | 102% (inactive)
CCN(CC)c1ccc(-c2cc(-c3cc(OC)c(OC)c(OC)c3)nc(N3CCOCC3)c2C#N)cc1 | 27.1% (inactive)
O=C1c2cc3c(cc2-c2c1c1cc(F)c(F)cc1c(=O)n2CCCn1ccnc1)OCO3 | 3.55% (active)
O=C(Cn1cccc(Nc2ccccc2)c1=O)Nc1ccccc1 | 110% (inactive)
COc1cc(-c2nc3ccccc3[nH]2)ccc1OCc1nnc(-c2ccc(CC(C)C)cc2)o1 | 102% (inactive)
FC(F)(F)c1ccc(-c2cn3nc(-c4c[nH]c5ccc(Br)cc45)sc3n2)cc1 | 87.3% (inactive)
